# Test results: the supplement of paper PMC13380429
# Legend:
# [1] = test system: Vero E6 infected with SARS-CoV-2; test: morphology score (similarity to uninfected cells); higher = more like uninfected cells; conditions: 24 h
# [2] = test system: Vero E6 infected with SARS-CoV-2; test: SARS-CoV-2 infection rate relative to infected DMSO; higher = more infection, active = 60 or less; conditions: 24 h
SMILES,morphology score [1],SARS-CoV-2 infection rate [2]
NC(N)=Nc1nc(CSCCN/C=N/S(=O)(=O)c2ccc(Br)cc2)cs1 [ebrotidine] (10 µM),0.0177,97% (inactive)
CC(C)CC(NC(=O)OCC1c2ccccc2-c2ccccc21)C(=O)O (stereo in doubt) (10 µM),0.145,96% (inactive)
NC(=O)c1cccnc1 [nicotinamide] (10 µM),0.026,108% (inactive)
Oc1ccnc2cc(Cl)ccc12 [chloroxoquinoline] (10 µM),0.159,99.5% (inactive)
O=P1(N(CCCl)CCCl)NCCCO1 (stereo not given) [cyclophosphamide] (10 µM),0.0658,97.5% (inactive)
NC(=O)c1cnccn1 [pyrazinamide] (10 µM),0.0672,110% (inactive)
NC(=O)c1noc([C@H](CCCC2CCCCC2)CC(=O)NO)n1 (10 µM),0.51,85% (inactive)
CC(C)C(=O)OC[C@@]1(N=[N+]=[N-])O[C@@H](n2ccc(N)nc2=O)[C@H](OC(=O)C(C)C)[C@@H]1OC(=O)C(C)C [balapiravir] (10 µM),0.0882,88% (inactive)
N=C(N)NCCCC[C@@H]1NC(=O)CCSSC[C@@H](C(N)=O)NC(=O)[C@@H]2CCCN2C(=O)[C@H](Cc2c[nH]c3ccccc23)NC(=O)[C@H](CC(=O)O)NC(=O)CNC1=O [eptifibatide] (10 µM),-0.125,118% (inactive)
COc1cc(N)c(Cl)cc1C(=O)NC1CCN(Cc2ccccc2)CC1 [clebopride] (10 µM),-0.0118,110% (inactive)
O=C(COc1cccc2c(=O)[nH]ccc12)c1ccccc1 (10 µM),0.0752,87% (inactive)
CCN1CCN(c2cc(-c3ccc(F)cc3)c3c(n2)CCCCCC3)CC1 [blonanserin] (10 µM),0.248,107% (inactive)
Clc1ccc(COC(Cn2ccnc2)c2ccc(Cl)cc2Cl)c(Cl)c1 (stereo not given) [miconazole] (10 µM),-0.274,118% (inactive)
Cc1oc(=O)oc1CN1CCN(c2cc3c(cc2F)c(=O)c(C(=O)O)c2n3C(C)S2)CC1 (stereo not given) [prulifloxacin] (10 µM),0.197,97% (inactive)
CNC(=C[N+](=O)[O-])NCCSCc1ccc(CN(C)C)o1 [ranitidine] (10 µM),-0.0967,111% (inactive)
C[C@]12CC[C@@H]3c4ccc(OS(=O)(=O)O)cc4CC[C@H]3[C@@H]1CCC2=O [estropipate] (10 µM),0.227,99% (inactive)
CC(C)(C)/[N+]([O-])=C/c1ccc(S(=O)(=O)O)cc1S(=O)(=O)O (10 µM),0.00191,114% (inactive)
C[C@H]1C[C@@H]2[C@H]([C@@H](O)C[C@@]3(C)[C@H]2CC[C@]3(O)C(=O)CO)[C@@]2(C)C=CC(=O)C=C12 [methylprednisolone] (10 µM),-0.0624,108% (inactive)
CC[C@@H](C)Nc1cc(C(=O)N[C@H]2C[C@H]3CC[C@@H](C2)N3c2ccc(C(=O)C3CC3)cn2)c(C)cc1C(N)=O (10 µM),0.188,98.5% (inactive)
O=C(CNC(=O)c1cccc(C(F)(F)F)c1)N[C@@H]1CCN(Cc2ccc(Cl)cc2)C1 [teijin-compound-1] (10 µM),-0.116,103% (inactive)
CC(C)(Oc1ccc(C(=O)c2ccc(Cl)cc2)cc1)C(=O)O [fenofibric-acid] (10 µM),0.137,97% (inactive)
COc1cc2c(NC3CCN(C)CC3)nc(N3CCCN(C)CC3)nc2cc1OCCOCCN(C)C (10 µM),0.108,110% (inactive)
CCN1CCN(Cc2ccc(C(=O)Nc3ccc(C)c(Oc4ccc5c(c4)CC(=O)N5)c3)cc2C(F)(F)F)CC1 (0.833333 µM),0.0277,104% (inactive)
O=C1C2CCN(CC2)C1(CO)CO (10 µM),0.273,83.5% (inactive)
CC(C)(C)[C@]1(O)CC2OC(=O)CC23C(=O)OC2OC(=O)[C@H](O)C231 (stereo not given in full) [bilobalide] (10 µM),0.0342,110% (inactive)
CN(C)CCCSC(=N)N [dimaprit] (10 µM),0.245,94.5% (inactive)
O=c1[nH]c(=O)n([C@H]2C[C@H](O)[C@@H](CO)O2)cc1F [floxuridine] (0.833333 µM),-0.065,99% (inactive)
Nc1nccc(-c2ccc3noc(-c4ccc(Cl)cc4)c3c2)n1 [PIM-1-Inhibitor-2] (10 µM),-0.089,111% (inactive)
CCCCCCCCCCCC[N+](C)(C)CCOc1ccccc1 [domiphen] (10 µM),0.0254,87% (inactive)
Cc1ccc(Cl)c(Nc2ccccc2C(=O)O)c1Cl [meclofenamic-acid] (10 µM),0.0323,108% (inactive)
